# From the supplement of paper PMC10849652
# About 7,900 targets were measured; listed, in parts, are those with a hit and a random draw of the rest. About 0.6% of all pairs of compound and target were hits. A number with no mark means an inactive call.
# Experiments:
# Assay in all cases: log2 fold change, soluble protein after heating vs DMSO (PISA); higher = thermal stabilisation; K562 cells, 10 uM, 30 min; active = over 0.2 and 3.5 SD of the protein, either way, in both replicates (recomputed)
# [1] = compound: CC1=C(C=C(C=C1)NC(=O)C2=CC(=CC=C2)C(C)(C)C#N)NC3=CC4=C(C=C3)N=CN(C4=O)C
# Summary of the method: (§1)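 K562 cells at 2×10^6 cells/mL were given 10 μM compound for 30 min. Aliquots then went through 3 min of heating across 48°C-58°C, were pooled, and were extracted in PBS with 0.5% NP-40 at 4°C, and the supernatant after 21,000xg for 90 min was quantified by TMTpro 16plex LC-MS/MS with channel sums equalised. Thermal stability relative to control samples, from duplicates, is given as log2 fold change.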
# [2] = compound: CC1=C(C=C(C=C1)NC(=O)C2=CC(=CC=C2)N(C)C)NC(=O)C3=CC=C(C=C3)O
# Summary of the method: as §1
# [3] = compound: CC1=CC=C(C=C1)SC2=C3C=C(SC3=CN=C2)C(=O)N
# Summary of the method: as §1
# [4] = compound: CC1=NC(=CC=C1)C2=C(N=C(N2)C(C)(C)C)C3=CC4=NC=CN=C4C=C3
# Summary of the method: as §1
# Nexturastat A = compound: CCCCN(Cc1ccc(C(=O)NO)cc1)C(=O)Nc1ccccc1 [Nexturastat A]
# Summary of the method: as §1
# vemurafenib = compound: CCCS(=O)(=O)Nc1ccc(F)c(C(=O)c2c[nH]c3ncc(-c4ccc(Cl)cc4)cc23)c1F [vemurafenib]
# Summary of the method: as §1
# [5] = compound: CCCS(=O)(=O)Nc1ccc(F)c(C(=O)c2c[nH]c3ncc(Cl)cc23)c1F
# Summary of the method: as §1
# [6] = compound: CCCc1cc(C)[nH]c(=O)c1CNC(=O)c1cc(-c2ccnc(N3CCN(C)CC3)c2)cc2c1cnn2C(C)C
# Summary of the method: as §1
# givinostat = compound: CCN(CC)Cc1ccc2cc(COC(=O)Nc3ccc(C(=O)NO)cc3)ccc2c1 [givinostat]
# Summary of the method: as §1
# barasertib = compound: CCN(CCCOc1ccc2c(Nc3cc(CC(=O)Nc4cccc(F)c4)[nH]n3)ncnc2c1)CCOP(=O)(O)O [barasertib]
# Summary of the method: as §1
# [7] = compound: CC[C@@H]1C(=O)N(C)c2cnc(Nc3ccc(C(=O)NC4CCN(C)CC4)cc3OC)nc2N1C1CCCC1
# Summary of the method: as §1
# volasertib = compound: CC[C@@H]1C(=O)N(C)c2cnc(Nc3ccc(C(=O)N[C@H]4CC[C@H](N5CCN(CC6CC6)CC5)CC4)cc3OC)nc2N1C(C)C [volasertib]
# Summary of the method: as §1
# [8] = compound: CC[C@H](C)N1C=C(C2=C(C=C(C=C21)C3=CN=C(C=C3)N4CCNCC4)C(=O)NCC5=C(C=C(NC5=O)C)C)C
# Summary of the method: as §1
# epoxomicin = compound: CC[C@H](C)[C@@H](C(=O)N[C@@H]([C@@H](C)O)C(=O)N[C@@H](CC(C)C)C(=O)[C@]1(CO1)C)NC(=O)[C@H]([C@@H](C)CC)N(C)C(=O)C [epoxomicin]
# Summary of the method: as §1
# [9] = compound: CCn1c(C(=O)N(C2CC2)C2CC2)cc2c3c(ncn3C)c(Nc3cc(C)n(C)n3)nc21
# Summary of the method: as §1
# [10] = compound: CCn1cc(-c2ccnc3[nH]c(-c4cccc(CN(C)C)c4)cc23)c(-c2ccc(NC(=O)N(C)C)cc2)n1
# Summary of the method: as §1
# [11] = compound: CN(C)CC(=O)Nc1ccc2[nH]c(=O)c3ccccc3c2c1
# Summary of the method: as §1
# rosiglitazone = compound: CN(CCOC1=CC=C(C=C1)C[C@H]2C(=O)NC(=O)S2)C3=CC=CC=N3 (racemic) [rosiglitazone]
# Summary of the method: as §1
# [12] = compound: CN1C2=C(C3=C1C(=O)N(N=C3)CC4=CC(=CC=C4)N)SC(=C2)S(=O)C
# Summary of the method: as §1
# [13] = compound: CN1CCC(CNc2ccc3ncc(-c4cccc(OC(F)(F)F)c4)n3n2)CC1
# Summary of the method: as §1
# Sequence of UniProt Q9Y6R4 (Q9Y6R4 whole entry, looked up): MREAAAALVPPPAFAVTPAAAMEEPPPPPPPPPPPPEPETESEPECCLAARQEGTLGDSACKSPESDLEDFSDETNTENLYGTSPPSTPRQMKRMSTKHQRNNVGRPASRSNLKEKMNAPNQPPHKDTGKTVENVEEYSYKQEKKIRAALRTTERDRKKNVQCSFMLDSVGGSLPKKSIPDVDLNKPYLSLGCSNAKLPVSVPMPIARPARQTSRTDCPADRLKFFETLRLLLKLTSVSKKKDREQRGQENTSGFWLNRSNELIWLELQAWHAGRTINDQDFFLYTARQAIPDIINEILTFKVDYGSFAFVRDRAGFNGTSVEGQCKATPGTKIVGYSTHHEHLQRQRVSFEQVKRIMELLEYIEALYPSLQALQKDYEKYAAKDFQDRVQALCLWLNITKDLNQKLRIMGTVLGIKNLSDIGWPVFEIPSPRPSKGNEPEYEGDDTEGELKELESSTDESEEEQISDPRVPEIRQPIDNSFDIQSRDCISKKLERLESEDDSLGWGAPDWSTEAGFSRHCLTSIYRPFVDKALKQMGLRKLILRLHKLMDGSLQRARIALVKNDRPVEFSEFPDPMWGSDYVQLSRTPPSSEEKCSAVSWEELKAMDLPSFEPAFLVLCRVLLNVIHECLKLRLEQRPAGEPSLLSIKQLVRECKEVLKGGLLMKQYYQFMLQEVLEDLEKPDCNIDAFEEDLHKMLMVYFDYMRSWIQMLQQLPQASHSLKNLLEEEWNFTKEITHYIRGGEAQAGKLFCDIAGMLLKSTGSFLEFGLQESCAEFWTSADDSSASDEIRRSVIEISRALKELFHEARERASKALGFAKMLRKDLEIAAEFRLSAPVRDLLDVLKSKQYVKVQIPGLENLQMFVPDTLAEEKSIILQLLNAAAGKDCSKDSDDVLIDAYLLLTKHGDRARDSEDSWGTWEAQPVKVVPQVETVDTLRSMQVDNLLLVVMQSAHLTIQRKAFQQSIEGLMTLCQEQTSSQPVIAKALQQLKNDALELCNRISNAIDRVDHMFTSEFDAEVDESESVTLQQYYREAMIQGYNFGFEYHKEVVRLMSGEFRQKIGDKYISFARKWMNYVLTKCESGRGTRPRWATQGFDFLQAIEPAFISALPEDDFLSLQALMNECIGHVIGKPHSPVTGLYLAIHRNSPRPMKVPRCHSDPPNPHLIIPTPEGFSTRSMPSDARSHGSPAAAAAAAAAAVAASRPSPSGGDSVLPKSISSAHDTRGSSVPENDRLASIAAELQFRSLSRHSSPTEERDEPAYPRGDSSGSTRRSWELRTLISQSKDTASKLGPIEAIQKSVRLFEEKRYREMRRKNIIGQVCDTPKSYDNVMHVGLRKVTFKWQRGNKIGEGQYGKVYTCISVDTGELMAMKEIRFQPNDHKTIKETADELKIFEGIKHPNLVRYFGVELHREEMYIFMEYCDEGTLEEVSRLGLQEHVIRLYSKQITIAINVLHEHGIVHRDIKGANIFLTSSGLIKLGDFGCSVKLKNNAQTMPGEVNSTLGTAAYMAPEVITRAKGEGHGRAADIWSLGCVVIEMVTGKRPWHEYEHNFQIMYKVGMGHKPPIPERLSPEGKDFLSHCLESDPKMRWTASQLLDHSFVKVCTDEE
# Sequence of UniProt P50748 (P50748 whole entry, looked up): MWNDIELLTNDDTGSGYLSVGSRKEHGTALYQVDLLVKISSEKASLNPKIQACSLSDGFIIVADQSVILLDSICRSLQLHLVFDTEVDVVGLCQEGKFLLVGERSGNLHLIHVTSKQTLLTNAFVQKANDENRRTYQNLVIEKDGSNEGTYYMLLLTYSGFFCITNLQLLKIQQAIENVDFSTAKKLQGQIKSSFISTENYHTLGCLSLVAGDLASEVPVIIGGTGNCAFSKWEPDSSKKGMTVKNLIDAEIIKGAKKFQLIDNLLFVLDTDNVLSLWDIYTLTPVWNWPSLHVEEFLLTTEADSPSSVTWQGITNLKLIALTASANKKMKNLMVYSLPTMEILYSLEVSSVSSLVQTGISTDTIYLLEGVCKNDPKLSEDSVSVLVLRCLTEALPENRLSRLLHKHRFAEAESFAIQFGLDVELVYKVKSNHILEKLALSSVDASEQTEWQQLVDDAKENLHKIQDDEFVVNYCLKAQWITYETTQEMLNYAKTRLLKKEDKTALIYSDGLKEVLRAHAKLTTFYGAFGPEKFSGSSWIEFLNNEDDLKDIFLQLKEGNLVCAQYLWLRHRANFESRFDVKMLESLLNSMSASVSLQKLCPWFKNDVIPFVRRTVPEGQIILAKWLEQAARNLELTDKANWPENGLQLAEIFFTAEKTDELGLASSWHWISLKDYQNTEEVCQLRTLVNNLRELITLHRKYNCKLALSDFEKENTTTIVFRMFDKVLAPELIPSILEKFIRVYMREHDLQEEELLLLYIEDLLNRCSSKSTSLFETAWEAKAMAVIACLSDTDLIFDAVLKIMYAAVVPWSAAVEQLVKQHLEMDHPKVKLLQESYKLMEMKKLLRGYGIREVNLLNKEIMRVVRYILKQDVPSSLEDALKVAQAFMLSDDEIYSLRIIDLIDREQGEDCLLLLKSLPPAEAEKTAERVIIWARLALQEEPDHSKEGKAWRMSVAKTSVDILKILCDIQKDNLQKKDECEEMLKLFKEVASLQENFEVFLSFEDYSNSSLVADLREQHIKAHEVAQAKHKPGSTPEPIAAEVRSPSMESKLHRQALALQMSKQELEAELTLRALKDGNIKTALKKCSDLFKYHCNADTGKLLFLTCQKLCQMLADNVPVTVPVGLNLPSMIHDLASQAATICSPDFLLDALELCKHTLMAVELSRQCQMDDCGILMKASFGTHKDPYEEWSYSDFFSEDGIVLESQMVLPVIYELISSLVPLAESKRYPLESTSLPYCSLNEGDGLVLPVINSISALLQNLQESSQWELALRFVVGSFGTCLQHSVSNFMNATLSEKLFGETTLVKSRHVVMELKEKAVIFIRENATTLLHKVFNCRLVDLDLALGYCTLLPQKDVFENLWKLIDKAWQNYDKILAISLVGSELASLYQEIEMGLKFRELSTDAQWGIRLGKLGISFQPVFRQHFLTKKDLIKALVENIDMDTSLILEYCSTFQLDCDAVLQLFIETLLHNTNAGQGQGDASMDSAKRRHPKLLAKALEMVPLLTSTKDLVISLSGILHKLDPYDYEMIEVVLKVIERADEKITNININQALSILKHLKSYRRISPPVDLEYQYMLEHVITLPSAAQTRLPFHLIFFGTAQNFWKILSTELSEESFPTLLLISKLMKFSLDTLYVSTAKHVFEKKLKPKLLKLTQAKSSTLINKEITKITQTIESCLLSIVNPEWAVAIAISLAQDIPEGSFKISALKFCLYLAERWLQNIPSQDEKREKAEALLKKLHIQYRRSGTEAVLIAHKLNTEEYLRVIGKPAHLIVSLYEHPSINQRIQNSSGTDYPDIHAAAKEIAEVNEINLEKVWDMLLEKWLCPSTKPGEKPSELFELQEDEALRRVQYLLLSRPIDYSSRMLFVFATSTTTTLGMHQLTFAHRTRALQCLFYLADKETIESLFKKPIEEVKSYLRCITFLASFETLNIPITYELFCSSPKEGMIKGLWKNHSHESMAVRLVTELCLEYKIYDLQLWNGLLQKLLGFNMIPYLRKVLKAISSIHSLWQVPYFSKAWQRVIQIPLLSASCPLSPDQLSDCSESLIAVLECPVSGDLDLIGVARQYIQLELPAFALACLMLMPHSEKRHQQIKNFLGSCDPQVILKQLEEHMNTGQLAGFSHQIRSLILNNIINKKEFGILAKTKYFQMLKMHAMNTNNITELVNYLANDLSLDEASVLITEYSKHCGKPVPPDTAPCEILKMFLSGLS
# Sequence of UniProt O43318 (O43318 whole entry, looked up): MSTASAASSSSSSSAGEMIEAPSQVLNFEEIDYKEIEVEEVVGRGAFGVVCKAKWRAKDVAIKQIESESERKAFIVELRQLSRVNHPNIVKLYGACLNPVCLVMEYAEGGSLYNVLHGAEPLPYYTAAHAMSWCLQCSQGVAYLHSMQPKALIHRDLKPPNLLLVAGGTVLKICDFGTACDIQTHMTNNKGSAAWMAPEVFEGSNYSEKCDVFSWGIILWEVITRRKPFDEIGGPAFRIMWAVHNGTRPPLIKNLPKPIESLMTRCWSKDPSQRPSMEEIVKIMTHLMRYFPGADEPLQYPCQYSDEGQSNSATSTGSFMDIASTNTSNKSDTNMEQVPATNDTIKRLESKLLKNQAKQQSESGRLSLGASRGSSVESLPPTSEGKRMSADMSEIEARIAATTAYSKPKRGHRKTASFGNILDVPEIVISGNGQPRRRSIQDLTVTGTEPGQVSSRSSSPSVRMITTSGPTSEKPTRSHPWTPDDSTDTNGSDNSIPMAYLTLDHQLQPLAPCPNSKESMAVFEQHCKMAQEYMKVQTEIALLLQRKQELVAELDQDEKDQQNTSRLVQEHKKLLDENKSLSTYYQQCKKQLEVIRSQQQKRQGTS
# Sequence of UniProt Q08431 (Q08431 whole entry, looked up): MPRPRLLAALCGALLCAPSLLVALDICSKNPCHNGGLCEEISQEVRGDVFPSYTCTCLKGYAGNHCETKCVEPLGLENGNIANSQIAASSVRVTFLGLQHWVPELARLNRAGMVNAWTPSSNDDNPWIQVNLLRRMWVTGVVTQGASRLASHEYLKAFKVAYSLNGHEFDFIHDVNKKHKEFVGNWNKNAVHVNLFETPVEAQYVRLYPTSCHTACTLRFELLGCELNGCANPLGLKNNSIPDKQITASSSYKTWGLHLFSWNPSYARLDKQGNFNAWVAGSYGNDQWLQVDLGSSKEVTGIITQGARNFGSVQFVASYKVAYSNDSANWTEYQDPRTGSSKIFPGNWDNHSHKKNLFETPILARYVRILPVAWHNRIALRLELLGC
Target,log2 fold change [1],log2 fold change [2],log2 fold change [3],log2 fold change [4],log2 fold change (Nexturastat A),log2 fold change (vemurafenib),log2 fold change [5],log2 fold change [6],log2 fold change (givinostat),log2 fold change (barasertib),log2 fold change [7],log2 fold change (volasertib),log2 fold change [8],log2 fold change (epoxomicin),log2 fold change [9],log2 fold change [10],log2 fold change [11],log2 fold change (rosiglitazone),log2 fold change [12],log2 fold change [13]
MDC1 (UniProt Q14676),-0.019,-0.037,-0.013,-0.076,0.048,-0.037,-0.008,0.074,0.055,-0.074,0,-0.074,-0.028,0.039,-0.03,0.384,0.015,0.019,0.527 (active),0.069
MAPK12 (UniProt P53778),-0.043,0.017,-0.022,0.09,-0.112,0.019,0.104,0.016,-0.058,-0.031,-0.097,0.036,-0.128,0.089,0.182,-0.051,0.009,-0.176,-0.097,-0.077
MAP3K4 isoform 2 (UniProt Q9Y6R4),-0.012,0.026,-0.018,-0.003,0.008,-0.033,-0.001,-0.012,-0.015,0.02,0.141,0.398 (active),-0.013,0.007,0,-0.519 (active),0.013,0.018,-0.018,0.024
ILF2 (UniProt Q12905),0.036,-0.032,-0.031,-0.041,0.084,0.028,-0.042,0.032,-0.02,-0.119,0.277,0.281,0.029,-0.186,-0.018,0.2,-0.053,-0.099,0.16,0.352
INTS7 (UniProt Q9NVH2),0.134,-0.007,0.088,0.091,-0.001,0.039,0.018,0.027,0.242,0.022,0.035,-0.313,0.1,-0.029,-0.119,-0.1,0.038,0.033,0.069,0.3
LIAS (UniProt O43766),-0.044,0.119,-0.128,-0.002,-0.057,-0.013,-0.13,-0.01,-0.06,-0.001,0.051,0.055,-0.021,-0.011,0.027,-0.044,-0.043,0.003,-0.052,0.057
MIER1 isoform 12 (UniProt Q8N108),0.003,0.016,0.002,0.012,0.306 (active),-0.006,0.008,-0.013,0.31 (active),0.01,-0.032,-0.102,0.066,0.02,-0.039,-0.095,-0.033,-0.027,-0.077,-0.107
KEAP1 (UniProt Q14145),-0.024,0.032,0.005,-0.009,0.038,0.054,0.101,0.004,0.034,0.082,-0.026,-0.357 (active),-0.034,-0.024,-0.017,0.019,0.033,0.024,0.056,0.053
MFGE8 (UniProt Q08431),0.034,-0.027,-0.122,-0.061,0.161,-0.028,-0.124,0.019,-0.004,-0.057,0.061,0.362,-0.007,-0.003,0.063,-0.057,-0.103,-0.092,0.114,0.098
MARCKS (UniProt P29966),-0.001,-0.066,0.01,0.072,-0.104,0.047,-0.004,0.252,-0.096,0.005,0.035,-0.027,-0.091,-0.044,0,0.268 (active),-0.043,0.03,-0.014,0.089
KHDC4 (UniProt Q7Z7F0),-0.008,-0.055,0.026,0.071,0.068,0.113,0.017,0.038,0.048,0.049,-0.063,-0.236 (active),0.107,0.036,-0.045,-0.057,0.137,0.035,0.071,-0.014
ILF3 isoform 7 (UniProt Q12906),0.028,-0.068,-0.087,-0.036,0.146,-0.036,-0.1,0.102,-0.017,-0.125,0.348,0.356,-0.021,-0.185,-0.02,0.135,-0.101,-0.095,0.146,0.231
LMNB1 (UniProt P20700),-0.019,0.027,-0.046,-0.012,-0.045,0.1,0.065,-0.029,0.002,0.021,-0.045,-0.308 (active),0.023,0.037,-0.021,0.115,0.034,-0.049,-0.034,0.026
IPO9 (UniProt Q96P70),0.029,0.033,0,-0.001,-0.075,0.079,0.075,-0.022,-0.018,0.025,-0.227 (active),-0.611 (active),-0.003,-0.031,0.03,0.034,0.009,0.018,-0.007,-0.077
MAP3K7 (UniProt O43318),-0.008,-0.039,0.041,0.019,0.027,0.042,0.074,0.008,0.093,0.079,-0.015,-0.369 (active),-0.008,0.018,0.032,0.043,0.046,0.079,0.079,-0.093
KNTC1 (UniProt P50748),-0.027,-0.003,-0.021,0.026,0.034,0.042,0.036,0.092,0.082,0.035,-0.255,-0.504 (active),0.022,0.016,-0.015,-0.007,0.037,0.044,0.027,-0.219
